In PubChem BioAssay AID836 (Columbia University Molecular Screening Center, 2007):
About 160 (0.18%) of roughly 91,000 compounds were called active.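 How the source made its calls: active means inhibition above the batch mean plus 3 SD and confirmed as a hit by visual image inspection (cut at about 30% in these data, passing the limit was not always enough); inconclusive means above the inhibition threshold but rejected on visual inspection; inactive means the rest.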 The full list was thinned out, with actives kept by preference.

Experiment: modifiers of F-actin cytoskeleton organization, primary screen, imaging, HUVEC, phalloidin staining, high-content imaging (AID 836)
Settings: HUVEC TNFa F-actin phalloidin imaging, at 2 µM, stronger effect = higher value

Question: For `CCOC(=O)CC(=O)CSc1nc(-c2ccccc2)cc(-c2ccc(Cl)cc2)c1C#N`, which inhibition is on record?
Answer: -2.9% (inactive)

Question: For `O=C(O)COc1ccc(-c2nccc(-c3cccs3)n2)cc1`, which inhibition is on record?
Answer: 29.5% (inactive)

Question: For `COc1cccc(NC(=O)C2c3cc(OC)c(OC)cc3C(=O)N(C)C2c2cccnc2)c1` (stereo unspecified), which inhibition is on record?
Answer: 29% (inactive)

Question: With `O=C(CSCc1c(Cl)cccc1Cl)NN1C(=O)c2ccccc2C1=O` as the compound, how does the inhibition read?
Answer: 11.9% (inactive)

Question: For `COc1ccc2c(c1OC)C(=O)c1ccccc1C2=O`, which inhibition is on record?
Answer: 1% (inactive)

Question: Which inhibition does the source give for `COc1cc(C(=O)NC(=S)NCc2ccco2)cc(OC)c1OC` here?
Answer: -26% (inactive)

Question: For `NC(=O)COc1ccc(/C=N/NC(=O)C2CCCN2S(=O)(=O)c2ccc(Cl)cc2)cc1` (stereo unspecified), which inhibition is on record?
Answer: -7.7% (inactive)

Question: Which inhibition does the source give for `Cc1cc(OC(=O)c2ccc(Cl)cc2)cc(=O)n1C` here?
Answer: 2.4% (inactive)

Question: With `O=C(Nc1ccccc1Cl)O/N=C(/c1ccccc1)c1ccccn1` as the compound, how does the inhibition read?
Answer: -5.5% (inactive)

Question: For `CCn1cc(C(=O)N/N=C(/C)c2ccc(F)cc2)c(=O)c2cc(F)c(N3CCCC3)cc21`, which inhibition is on record?
Answer: 15.8% (inactive)

Question: Which inhibition does the source give for `Cc1cc(N=CC2=C(O)CCCC2=O)no1` here?
Answer: 3.6% (inactive)

Question: With `CCOC(=O)NNC(=O)c1ccc(Cl)cc1` as the compound, how does the inhibition read?
Answer: 18% (inactive)

Question: For `O=[N+]([O-])c1cccc(-c2nnc3c4ccccc4c4ccccc4n23)c1`, which inhibition is on record?
Answer: 5.3% (inactive)

Question: With `FC(F)(F)c1cccc(-c2cc3ccccc3nc2N2CCCC2)c1` as the compound, how does the inhibition read?
Answer: -10% (inactive)

Question: For `COc1ccc(/C=C(/NC(=O)c2ccc(C)cc2)c2nc3ccccc3[nH]2)cc1OC`, which inhibition is on record?
Answer: 24.6% (inactive)

Question: With `O=C(Nc1nc(-c2ccc3c(c2)OCO3)cs1)c1ccncc1` as the compound, how does the inhibition read?
Answer: -6.9% (inactive)

Question: With `COc1ccc([N+](=O)[O-])cc1NC(=O)CCc1ccccc1` as the compound, how does the inhibition read?
Answer: 9.1% (inactive)

Question: Which inhibition does the source give for `COc1ccccc1NC(=O)[C@H](COCc1ccccc1)NC(=O)OC(C)(C)C` here?
Answer: -9.9% (inactive)

Question: With `CCCCCOC(=O)NCCOC(=O)Nc1ccc(C(=O)OCC)cc1` as the compound, how does the inhibition read?
Answer: 8% (inactive)

Question: For `C/C(=N/NC(=O)c1ccc(NC(=O)c2ccc(F)cc2)cc1)c1ccccc1`, which inhibition is on record?
Answer: -18.2% (inactive)

Question: With `COc1ccc(OC)c2sc(NC(=O)C3COc4ccccc4O3)nc12` (stereo unspecified) as the compound, how does the inhibition read?
Answer: -2.9% (inactive)

Question: For `COc1cccc(/C=N/NC(=O)c2cccc([N+](=O)[O-])c2)c1OS(=O)(=O)c1ccc(C)cc1`, which inhibition is on record?
Answer: -0.8% (inactive)

Question: For `CC1Cc2ccccc2N1CC(=O)Nc1ccc2c(c1)OC(F)(F)O2` (stereo unspecified), which inhibition is on record?
Answer: -0.7% (inactive)

Question: Which inhibition does the source give for `COC(=O)c1ccc(C(=O)OC)c(NC(=S)N2CCCCC2)c1` here?
Answer: -4.3% (inactive)

Question: Which inhibition does the source give for `COc1nc(-c2ccc(Cl)cc2)ccc1-c1noc(-c2cccs2)n1` here?
Answer: 19.6% (inactive)

Question: For `Cc1ccc(C(=O)N/C(=C/C=C/c2ccccc2)C(=O)NCc2ccco2)cc1`, which inhibition is on record?
Answer: 19.4% (inactive)

Question: For `O=C(Nc1ccc(Cl)cc1)OCc1cc(-c2ccccc2)on1`, which inhibition is on record?
Answer: -6.9% (inactive)

Question: With `COC(=O)c1c(CCl)noc1C(=O)NC(C)C` as the compound, how does the inhibition read?
Answer: -7% (inactive)

Question: With `Cc1c(Br)c([N+](=O)[O-])nn1C(C)C(=O)Nc1nccs1` (stereo unspecified) as the compound, how does the inhibition read?
Answer: 7.3% (inactive)

Question: Which inhibition does the source give for `O=C(Cn1ccc([N+](=O)[O-])n1)NCc1cccs1` here?
Answer: -5.1% (inactive)

Question: For `COc1ccc(/C=N/Nc2nc3ccccc3c(=O)[nH]2)cc1`, which inhibition is on record?
Answer: 0.1% (inactive)

Question: With `C=CCNC(=S)NNc1ncnc2sc3c(c12)CC(C)(C)OC3` as the compound, how does the inhibition read?
Answer: -11.6% (inactive)

Question: With `COC(=O)Nc1sc2nc(C)cc(C)c2c1-n1cccc1` as the compound, how does the inhibition read?
Answer: -0.5% (inactive)

Question: With `COCCCn1c(SCc2cccc(OC)c2)nc2cc(OC)c(OC)cc2c1=N` as the compound, how does the inhibition read?
Answer: 3.7% (inactive)

Question: With `O=C(Nc1ccccc1)O/N=C1\CCCCC1c1ccc([N+](=O)[O-])cc1[N+](=O)[O-]` (stereo unspecified) as the compound, how does the inhibition read?
Answer: -8.4% (inactive)

Question: With `CC(C)c1ccc(/C=C/C(=O)NNC(=O)c2cccnc2)cc1` as the compound, how does the inhibition read?
Answer: 1.1% (inactive)

Question: For `Nc1c(-c2ccc(F)cc2)cnc2ncnn12`, which inhibition is on record?
Answer: 21.9% (inactive)

Question: Which inhibition does the source give for `COc1cc(/C=N\NC(=O)C2C(=O)NCC2c2ccccc2)cc(OC)c1O` (stereo unspecified) here?
Answer: 2% (inactive)

Question: Which inhibition does the source give for `O=C(CSCc1ccc([N+](=O)[O-])cc1)NCCSCc1ccccc1` here?
Answer: -4.8% (inactive)

Question: Which inhibition does the source give for `CCCCCCOC(=O)NCC(O)c1ccccc1` (stereo unspecified) here?
Answer: 61.8% (active)

Question: Which inhibition does the source give for `Cc1n[nH]c(=O)n1-c1ccc(Oc2ccccc2)cc1` here?
Answer: 22.6% (inactive)

Question: Which inhibition does the source give for `Cn1c2c(c(=O)n(C)c1=O)[C@@H]1c3c(ccc4ccccc34)OC[C@@H]1CO2` here?
Answer: 8.1% (inactive)

Question: With `CCC(=O)NC(NCC1CCCO1)C(Cl)(Cl)Cl` (stereo unspecified) as the compound, how does the inhibition read?
Answer: -23.7% (inactive)

Question: Which inhibition does the source give for `Fc1ccccc1COc1ccccc1CNCc1ccncc1` here?
Answer: -4.1% (inactive)

Question: Which inhibition does the source give for `O=C1CN(c2nc(-c3ccccc3)c3cc(Br)ccc3n2)c2ccccc2N1` here?
Answer: -17.8% (inactive)

Question: For `CC(=O)c1cn(CCCCCCCCCCn2cc(C(C)=O)c(=O)[nH]c2=O)c(=O)[nH]c1=O`, which inhibition is on record?
Answer: 6.8% (inactive)

Question: With `O=C(Cc1ccc(S(=O)(=O)N2CCOCC2)s1)NCCC(c1ccccc1)c1ccccc1` as the compound, how does the inhibition read?
Answer: 4.8% (inactive)

Question: Which inhibition does the source give for `Cc1ccc(NC(=S)NC2CCCC2)cc1` here?
Answer: 0.9% (inactive)

Question: With `CCn1c(SC)nc(O)c(C(c2ccc(OC)c(O)c2)c2c(O)nc(SC)n(CC)c2=O)c1=O` as the compound, how does the inhibition read?
Answer: 10.2% (inactive)

Question: For `Cc1ccc(SCC(=O)NC(=O)NCc2ccco2)c(C)c1`, which inhibition is on record?
Answer: 1.6% (inactive)

Question: With `CC(Oc1ccc(-c2ccccc2)c(F)c1)c1ccn(S(=O)(=O)c2cccc3ccccc23)n1` (stereo unspecified) as the compound, how does the inhibition read?
Answer: 1.3% (inactive)
